# Hits are enriched below; roughly 2.9% of the tested compounds scored in any of these assays.
# H9c2 protect = cardioprotection against H2O2-induced cell death, primary screen, uHTS, H9c2 cells, ATPLite luminescence | H9c2 cardiomyocytes, H2O2 injury protection, 2 h | protection from H2O2 cell death, % at 20 µM | 0.63% of 360,000 active;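 active = compounds giving at least 50% protection of heart cells from peroxide-induced death in the single-dose screen, raw or plate-pattern-corrected value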;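 note: 0% = DMSO wells with peroxide and 100% = DMSO wells without peroxide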
# Myeloid diff MLP = induction of myeloid progenitor differentiation, primary screen, cell-based, flow cytometry, MLPCN library; ER-HoxA9 myeloid progenitors, lysozyme-GFP differentiation; 1% of 360,000 active; calls only at 10 µM;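 active = normalized GFP-positive differentiation at or above the plate's own cutoff, the solvent-only control mean plus 3 SD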;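 note: cells exposed to compound for four days before flow analysis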
# Rtt109 HAT inh = inhibitors of C. albicans Rtt109/Vps75 HAT, primary screen, biochemical, ThioGlo CoA-SH fluorescence, plate reader; 0.16% of 330,000 active; inhibition, % at 34.9 µM; Histone acetyltransferase RTT109 (Candida albicans (strain SC5314 / ATCC MYA-2876)), …; purified Rtt109/Vps75, 4 h;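 active = inhibition of at least 50% in every replicate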
# sPLA2-III inh = human group III sPLA2 inhibitors, primary screen, biochemical, QFRET, BODIPY PC-A2 liposome substrate. Group 3 secretory phospholipase A2 (Homo sapiens), Q9NZ20. QFRET BODIPY PC-A2 liposome hydrolysis, fluorescence. inhibition, % at 12.2 µM. 0.56% of 370,000 active. AID 743126, 2013;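 active = inhibition above mean plus 3 SD of compounds lying within the high and low control bounds, cut at about 19% in these data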;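 note: 0% = median of test compound wells and 100% = no enzyme DMSO wells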
# ABHD5-PLIN5 inh = ABHD5-PLIN5 interaction inhibitors, primary screen, cell lysate, split luciferase complementation, luminescence; inhibition, % at 4 µM; Split G. princeps luciferase complementation, 4 h; 0.78% of 360,000 active;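 active = inhibition above the mean inhibition across every tested compound plus 3 SD, cut at about 22% in these data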;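 note: 0% = DMSO only wells and the 100% control is not disclosed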
# DAGLB inh = DAGLB lipase inhibitors, primary screen, biochemical, fluorescence, HTS. Diacylglycerol lipase-beta (Homo sapiens), Q8NCG7. HEK293T DAGLB membrane lysate, EnzChek fluorogenic substrate. inhibition, % at 5.17 µM. 0.059% of 340,000 active. AID 504411, 2011; in the data active = inhibition above about 34%;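 note: 0% = enzyme with vehicle and 100% = wells lacking enzyme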
# Target sequence (Q8NCG7 whole entry, looked up): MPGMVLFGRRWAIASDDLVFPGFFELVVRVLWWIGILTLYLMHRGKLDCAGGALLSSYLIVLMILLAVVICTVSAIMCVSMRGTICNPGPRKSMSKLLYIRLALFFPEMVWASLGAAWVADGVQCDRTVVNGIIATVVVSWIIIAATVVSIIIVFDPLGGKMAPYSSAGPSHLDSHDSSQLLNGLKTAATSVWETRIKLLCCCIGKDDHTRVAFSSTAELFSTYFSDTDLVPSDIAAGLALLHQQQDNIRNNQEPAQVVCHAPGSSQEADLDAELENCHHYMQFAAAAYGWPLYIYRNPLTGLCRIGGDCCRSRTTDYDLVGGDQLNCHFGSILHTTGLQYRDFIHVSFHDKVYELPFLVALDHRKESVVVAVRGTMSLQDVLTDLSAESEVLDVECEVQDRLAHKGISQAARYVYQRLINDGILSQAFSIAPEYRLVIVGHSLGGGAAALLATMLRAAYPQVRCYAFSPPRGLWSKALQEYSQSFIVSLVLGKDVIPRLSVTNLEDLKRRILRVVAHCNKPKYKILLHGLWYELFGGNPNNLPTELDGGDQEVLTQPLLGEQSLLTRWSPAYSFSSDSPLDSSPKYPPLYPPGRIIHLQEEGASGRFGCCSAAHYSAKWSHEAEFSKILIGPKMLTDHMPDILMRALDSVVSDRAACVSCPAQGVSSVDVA
# sPLA2 confirm = human group III sPLA2 inhibitors, confirmation, biochemical, QFRET, triplicate. AID 743280, 2014. recombinant hGIII-sPLA2, BODIPY PC-A2 QFRET fluorescence. shares compounds with sPLA2-III inh. 34% of 2,000 active. inhibition, % at 12.2 µM;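 active = mean inhibition across triplicates above the hit cutoff set in the earlier primary screen, cut at about 19% in these data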;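 note: 0% = enzyme with DMSO and 100% = DMSO wells lacking enzyme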
# BODIPY interf = 535nm fluorescence optical interference, confirmation, artefact control for HGIII-sPLA2 inhibitor project, biochemical, QFRET | inhibition, % at 12.2 µM | 8.5% of 2,000 active | shares compounds with sPLA2-III inh | BODIPY FL product fluorescence interference;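 active = average inhibition above the solvent-only control mean plus 3 SD, cut at about 6% in these data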;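 note: 0% = DMSO with substrate plus product and 100% = DMSO with substrate alone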
# 535nm interf DR = 535nm fluorescence optical interference, dose response, artefact control for HGIII-sPLA2 inhibitor project, biochemical, QFRET; shares compounds with sPLA2-III inh; BODIPY FL product fluorescence interference, cell-free; IC50, µM; 240 tested, under 10 active; AID 743455, 2014;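 active = IC50 at or below 10 µM; inactive = IC50 above 10 µM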
# An asterisk follows results filed as active; i = inactive; ? = inconclusive; . = no result shown.
SMILES,H9c2 protect,Myeloid diff MLP,Rtt109 HAT inh,sPLA2-III inh,ABHD5-PLIN5 inh,DAGLB inh,sPLA2 confirm,BODIPY interf,others
O=C(NCC(=O)N(c1cccnc1)C(C(=O)NC1CCCCC1)c1ccccc1)c1ccco1 (stereo unspecified),-5,i,-12,7,3,1,.,.,
Cc1ccc(-c2cnc(N)n2C)cc1C,44,i,10,20*,3,2,9,-13,
C[C@H](CO)N1C[C@H](C)[C@H](CN(C)C(=O)Nc2ccc(C(F)(F)F)cc2)Oc2ncc(Br)cc2C1=O,1,i,.,-2,2,-1,.,.,
CCCCC(=O)NC(c1ccccc1)c1ccc2cccnc2c1O (stereo unspecified),42,?,-4,11,14,17,.,.,
CCCCCc1ccc(NC(=O)O[C@@H]2CC[C@@]34CCCN3C(=O)CCC[C@H]4C2)cc1,.,.,.,-7,.,.,.,.,
CCOc1ccc2[nH]c3c(NCCN(CC)CC)ncnc3c2c1,2,i,-1,20*,9,-3,2,-16,
COC(=O)c1c(C)cc(C)n2c1nc1ccccc12,-1,i,0,22*,1,1,6,-6,
COc1ccc(CCCc2nnc(SCC(=O)Nc3nc(C)cs3)n2C)cc1C,0,i,7,-8,-4,-2,.,.,
O=C(N/N=C/c1cc(Br)cc(Br)c1O)c1cccc(N2CCCC2=O)c1,52*,i,.,28*,1,3,24*,4,
N#Cc1cc(NC2CCCC2)c([N+](=O)[O-])cc1C#N,2,i,4,25*,1,2,8,-1,
O=C(CN1c2ccccc2Sc2ccccc21)NNC(=S)Nc1ccc(Cl)cc1,-15,i,-10,28*,-11,7,7,18*,
O=C(Cn1cnc2c(cnn2-c2ccc(F)cc2)c1=O)NCc1ccco1,4,i,-2,-4,1,-3,.,.,
COc1ccc(/C=N/NC(=O)c2ccc(CN3c4cccc5cccc(c45)S3(=O)=O)cc2)cc1,2,i,-1,0,-7,-3,.,.,
CCCCN(C(=O)c1cc(-c2ccncc2)nc2ccccc12)c1c(N)n(CC(C)C)c(=O)[nH]c1=O,5,i,6,2,-2,6,.,.,
CC(C)C1Cc2[nH]c(=S)[nH]c(=O)c2C(c2ccc(Cl)cc2)O1 (stereo unspecified),6,i,.,20*,-2,.,5,-12,
CCCC(CCC)C(=O)NCCN1CCOCC1,1,i,-13,-1,-1,-3,.,.,
CN(CCO)c1ccc2c(c1)Oc1ccccc1CN(Cc1cn(Cc3cccc(C(F)(F)F)c3)nn1)S2(=O)=O,.,.,.,-2,.,.,.,.,
Cc1ccc(C(=O)N2CCCC(C(=O)Nc3cccc(-c4ccc(F)cc4)c3)C2)cn1 (stereo unspecified),-2,i,-4,-1,-13,3,.,.,
NC(=O)c1cc([N+](=O)[O-])cc2c1C=Cc1ccccc1O2,0,i,13,4,0,0,.,.,
O=C(N/C(=C\c1ccccc1)C(=O)N1CCN(CCO)CC1)c1ccccc1,-1,i,2,21*,1,0,5,-3,
O=C(N/N=C/c1ccc2c(c1)OCO2)c1ccc(Br)o1,-11,i,1,19*,-7,-4,1,-6,
CCc1ccccc1N=Nc1c(N)[nH]n(-c2ccccc2)c1=O,.,.,.,12,.,.,.,.,
O=C(O)/C=C/C(=O)NCCc1ccc(Cl)cc1,4,i,-14,22*,-1,1,6,-4,
CCSc1ncc(Cl)c(C(=O)Nc2ccccc2OC)n1,1,i,-3,21*,-5,-4,-1,-5,
Nc1cc(N)c2c(c1)C(=O)c1ccccc1-2,11,i,7,20*,-1,13,38*,4,535nm interf DR=>122

# Assay outcomes deposited in PubChem BioAssay by several laboratories.
